Laboratory results: PubChem BioAssay (NCATS)
Values joined by “and” are separate entries in the source; they are usually repeats but may differ in a detail not shown here. Equal entries are not always repeated. Results filed as inconclusive are left out. More than one record can exist for a structure, and the calls need not agree. Active and inactive are the calls of the source. Unless noted, calls follow the shape of the dose curve; as a rule, active = well fitted curve in the direction sought with a large enough effect; inconclusive = small, poorly fitted or top-dose-only effect, or another doubt; inactive = no such curve, though single readings can be large; an effect the other way counts as inactive or inconclusive.

Experiments:
[1] = target: Cellular tumor antigen p53 (Homo sapiens) (UniProt P04637); assay: Primary qHTS for small molecule compounds that upregulate eGFP-tagged delta133p53alpha (in N-terminal) cells. (AID 2060322); details: NCI-H358 eGFP-delta133p53alpha fluorescence, 24 h; activation: hits give high values; also: nearly all actives have a fitted effect of over 75% in size; also: potency is read from the fitted curve at half-maximal effect;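 as to activation: cells pre-induced with doxycycline then dosed without doxycycline; series mostly up to about 56 µM; 0% = DMSO vehicle and 100% = reference activator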
Chain of Cellular tumor antigen p53 (Homo sapiens) (P04637 whole entry, looked up): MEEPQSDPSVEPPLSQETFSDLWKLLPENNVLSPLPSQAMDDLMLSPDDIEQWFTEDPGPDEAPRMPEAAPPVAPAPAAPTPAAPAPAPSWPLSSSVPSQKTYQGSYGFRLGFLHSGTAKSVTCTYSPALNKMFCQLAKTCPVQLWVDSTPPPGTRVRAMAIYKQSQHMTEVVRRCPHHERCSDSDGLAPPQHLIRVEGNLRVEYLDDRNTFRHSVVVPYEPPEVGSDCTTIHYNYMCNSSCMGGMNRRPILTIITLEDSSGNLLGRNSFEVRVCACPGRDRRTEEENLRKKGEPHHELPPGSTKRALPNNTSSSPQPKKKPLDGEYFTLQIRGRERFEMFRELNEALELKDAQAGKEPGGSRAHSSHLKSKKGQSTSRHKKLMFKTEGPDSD
In short: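 NCI-H358 cells pre-induced 24 h with 10 ng/ml doxycycline for eGFP-delta133p53alpha, plated dox-free and exposed 24 h at 37C to titrated compounds. Fixed, Hoechst-stained; gated GFP peak intensity by laser scanning cytometry, normalized to DMSO (0%) and 57.5 uM 5-azacytidine (100%).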

[2] = target: Aldehyde dehydrogenase, mitochondrial (Homo sapiens) (UniProt P05091); assay: qHTS for Inhibitors of the Aldehyde Dehydrogenase Family (ALDH2) Primary screen (AID 2061308);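 also: plate controls were vehicle for no effect and reference inhibitor for full effect; nearly all actives have a fitted effect of over 55% in size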
[3] = target: Retinaldehyde dehydrogenase 3 (Homo sapiens) (UniProt P47895); assay: qHTS for Inhibitors of the Aldehyde Dehydrogenase Family (ALDH1A3) Primary screen (AID 2061315);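 also: plate controls were DMSO vehicle for no effect and reference inhibitor for full effect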
[4] = BET inhibitor-based combinations targeting novel dependencies in MECOM-rearranged (r) AML: OCI-AML3 cell line (AID 2202232); details: Potency: OCI-AML3 viability; also: nearly all actives have a fitted effect of over 35% in size; also: potency is read from the fitted curve at half-maximal effect
In short: (§1)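 Readout: CellTiter-Glo luminescence. Exposure: 48 h, 11 concentrations, 500 cells/well. Metric: AUC and within-line Z-AUC after DMSO/empty-well normalization.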

[5] = BET inhibitor-based combinations targeting novel dependencies in MECOM-rearranged (r) AML: MV-4-11 cell line (AID 2202233); also: nearly all actives have a fitted effect of over 45% in size; also: potency is read from the fitted curve at half-maximal effect
In short: (§2)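 Seeding density was 500 cells/well, and drug exposure lasted 48 hr under standard culture conditions. Read-out used CellTiter-Glo reagent with a 15 min room-temperature incubation before luminescence measurement; AUC and Z-AUC summarize the normalized responses.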

[6] = BET inhibitor-based combinations targeting novel dependencies in MECOM-rearranged (r) AML: HNT-34 cell line (AID 2202234); also: nearly all actives have a fitted effect of over 35% in size; also: potency is read from the fitted curve at half-maximal effect
In short: as §2

[7] = target: Retinaldehyde dehydrogenase 3 (Homo sapiens) (UniProt P47895); assay: qHTS for Inhibitors of the Aldehyde Dehydrogenase Family (ALDH1A3) Validation screen (AID 2061312); also: % is scaled to controls: 0 for no effect and ±100 for the full control effect; nearly all actives have a fitted effect of over 45% in size
[8] = BET inhibitor-based combinations targeting novel dependencies in MECOM-rearranged (r) AML: SET-2 cell line (AID 2202231); details: SET-2 AML cells viability, CellTiter-Glo luminescence, 48 h; viability: hits give low values, concentration not given here; also: nearly all actives have a fitted effect of over 35% in size; also: potency is read from the fitted curve at half-maximal effect;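 as to viability: plate controls were DMSO treated cells for no effect and wells without cells for full effect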
In short: as §1

[9] = BET inhibitor-based combinations targeting novel dependencies in MECOM-rearranged (r) AML: UCSD-AML1 cell line (AID 2202235); also: nearly all actives have a fitted effect of over 40% in size; also: potency is read from the fitted curve at half-maximal effect
In short: as §2

[10] = BET inhibitor-based combinations targeting novel dependencies in MECOM-rearranged (r) AML: AML-191 cell line (AID 2202236; also: nearly all actives have a fitted effect of over 35% in size; also: potency is read from the fitted curve at half-maximal effect)
In short: as §1

[11] = BET inhibitor-based combinations targeting novel dependencies in MECOM-rearranged (r) AML: AML-194 cell line (AID 2202237; also: nearly all actives have a fitted effect of over 40% in size; also: potency is read from the fitted curve at half-maximal effect)
In short: as §1

[12] = target: Aldehyde dehydrogenase, mitochondrial (Homo sapiens) (UniProt P05091); assay: qHTS for Inhibitors of the Aldehyde Dehydrogenase Family (ALDH2) Validation screens (AID 2061302; active = well fitted inhibition curve with a large enough effect; title and protocol of this record describe different tests;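 also: plate controls were DMSO vehicle for no effect and maximal DPI positive control response for full effect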)
[13] = target: Aldehyde dehydrogenase, mitochondrial (Homo sapiens) (UniProt P05091); assay: qHTS for Inhibitors of the Aldehyde Dehydrogenase Family (ALDH2) Confirmatory screens (AID 2061303; active = well fitted inhibition curve with a large enough effect; title and protocol of this record describe different tests; also: % is scaled to controls: 0 for no effect and ±100 for the full control effect; nearly all actives have a fitted effect of over 45% in size)
[14] = qHTS for Inhibitors of the Aldehyde Dehydrogenase Family (ALDH1A2, ALDH1A3, ALDH2, ALDH3A1) (AID 2061307); also: nearly all actives have a fitted effect of over 50% in size
[15] = target: Retinaldehyde dehydrogenase 3 (Homo sapiens) (UniProt P47895); assay: qHTS for Inhibitors of the Aldehyde Dehydrogenase Family (ALDH1A3) Confirmatory screens (AID 2061311); also: nearly all actives have a fitted effect of over 60% in size; also: potency is read from the fitted curve at half-maximal effect
[16] = target: Retinal dehydrogenase 2 (Homo sapiens) (UniProt O94788); assay: qHTS for Inhibitors of the Aldehyde Dehydrogenase Family (ALDH1A2) Confirmation screens (AID 2061314); also: nearly all actives have a fitted effect of over 65% in size; also: potency is read from the fitted curve at half-maximal effect
[17] = target: Aldehyde dehydrogenase 1A1 (Homo sapiens) (UniProt P00352); assay: qHTS for Inhibitors of the Aldehyde Dehydrogenase Family (ALDH1A1) Confirmatory screens (AID 2061316); also: nearly all actives have a fitted effect of over 65% in size; also: potency is read from the fitted curve at half-maximal effect

Cc1cn(-c2cc(NC(=O)c3ccc(C)c(Nc4nccc(-c5cccnc5)n4)c3)cc(C(F)(F)F)c2)cn1
active: Potency [1] 30.1 µM | Potency [4] 1.18 µM | Potency [5] 1.86 µM | Potency [6] 0.0295 µM
inactive: activation [1] 12.7% | Potency [2] | Potency [3]

Cc1nccn1CC1CCc2c(c3ccccc3n2C)C1=O (stereo not drawn)
inactive: activation [1] 4.27% and -3.67% | Potency [2] | Potency [3]
active: Potency [1] 34.7 µM

C[C@]12CC[C@@H]3c4ccc(O)cc4CC[C@H]3[C@@H]1CC[C@@H]2OC(=O)CCC1CCCC1
inactive: activation [1] 19.6% | Potency [2] | Potency [7] | Potency [3]
active: Potency [1] 30.9 µM

NS(=O)(=O)NCCNc1nonc1C(=Nc1ccc(F)c(Br)c1)NO
inactive: activation [1] -6.33% and -3% | Potency [2] | Potency [3] | viability [8] 106% | Potency [4] | Potency [5] | Potency [6] | Potency [9] | Potency [10] | Potency [11]
active: Potency [1] 2.16 µM

CS(=O)c1ccc(-c2nc(-c3ccc(F)cc3)c(-c3ccncc3)[nH]2)cc1 (stereo not drawn)
active: Potency [1] 49.8 µM
inactive: activation [1] -3.57% | Potency [2] | Potency [3] | Potency [4] | Potency [10] | Potency [11]

CN(C)c1ccc(/C=C2\C(=O)Nc3ccccc32)cc1
inactive: activation [1] -19.4% | Potency [12] | Potency [7]
active: Potency [1] 43.2 µM

CCCCOc1c(C(=O)c2c(F)cc(C)cc2F)cnc2n[nH]cc12
inactive: activation [1] 10.1% | Potency [2] | Potency [3]
active: Potency [1] 3.79 µM | Potency [4] 2.09 µM | Potency [5] 1.48 µM | Potency [6] 2.95 µM | Potency [9] 2.35 µM | Potency [10] 2.63 µM

COc1cc2c(Nc3ccc(Br)cc3F)ncnc2cc1OCC1CCN(C)CC1
active: Potency [1] 21.3 µM | Potency [4] 23.5 µM | Potency [5] 3.32 µM | Potency [6] 2.63 µM | Potency [9] 14.8 µM | Potency [10] 20.9 µM | Potency [11] 23.5 µM
inactive: activation [1] 0.071% and -8.47% | Potency [2] | Potency [3]

Cc1cc(C)c(CNC(=O)c2cc(-c3ccc(CN4CCOCC4)cc3)cc3c2cnn3C2CCCC2)c(=O)[nH]1
active: Potency [1] 4.31 µM
inactive: activation [1] 7.64% | Potency [2] | Potency [3]

COCC(=O)O[C@]1(CCN(C)CCCc2nc3ccccc3[nH]2)CCc2cc(F)ccc2[C@@H]1C(C)C
active: Potency [1] 21.9 µM
inactive: activation [1] 29.4% | Potency [12] | Potency [13] | Potency [14] | Potency [15] | Potency [16] | Potency [17]

COCCOc1nc(-c2ccc(Cl)c(Cl)c2)n(-c2ccc(NC(=O)CCl)cc2)n1
active: Potency [1] 15.1 µM | Potency [8] 1.86 µM | Potency [4] 2.09 µM | Potency [5] 5.25 µM | Potency [6] 0.662 µM | Potency [9] 1.32 µM | Potency [10] 1.05 µM | Potency [11] 0.934 µM
inactive: activation [1] 36.6% | Potency [2] | Potency [7]

CN1c2ccccc2C(=O)N2CCc3c([nH]c4ccccc34)C21 (stereo not drawn)
active: Potency [1] 2.69 µM | Potency [8] 5.25 µM | Potency [4] 2.95 µM | Potency [5] 3.32 µM | Potency [6] 1.86 µM | Potency [9] 1.66 µM | Potency [11] 1.32 µM
inactive: activation [1] -3.8% | Potency [2] | Potency [3]

O=C(Nc1cc(C(F)(F)F)cc(C(F)(F)F)c1)c1cc(Cl)ccc1O
active: Potency [1] 3.01 µM | Potency [8] 2.35 µM | Potency [4] 2.09 µM | Potency [5] 1.86 µM | Potency [6] 2.35 µM | Potency [9] 1.66 µM | Potency [10] 1.18 µM | Potency [11] 2.63 µM
inactive: activation [1] 2.31% | Potency [2] | Potency [3]

O=C1Cc2cc(CCN3CCN(c4nsc5ccccc45)CC3)c(Cl)cc2N1
active: Potency [1] 27.6 µM
inactive: activation [1] -69% | Potency [12] | Potency [2] | Potency [3]

COc1ccc(C2CC(c3ccccc3)=NN2c2ccc(S(N)(=O)=O)cc2)cc1 (stereo not drawn)
inactive: activation [1] -16.2% | Potency [2] | Potency [7] | Potency [3] | viability [8] 112% | Potency [9] | Potency [10] | Potency [11]
active: Potency [1] 21.7 µM

Cc1ccnc(NS(=O)(=O)c2ccc(NC(=O)Nc3ccc(S(=O)(=O)Nc4nccc(C)n4)cc3)cc2)n1
inactive: activation [1] 21% | Potency [2] | Potency [3] | viability [8] 112% | Potency [5] | Potency [6] | Potency [11]
active: Potency [1] 9.68 µM

Cc1coc2c1C(=O)C(=O)c1c-2ccc2c(C)cccc12
active: Potency [1] 13.5 µM | Potency [14] 4.49 µM | Potency [15] 12.7 µM | Potency [16] 11.3 µM | Potency [17] 3.57 µM
inactive: activation [1] 9.22%

CC1(O)CC(c2nc(-c3ccc4ccc(-c5ccccc5)nc4c3)c3c(N)nccn23)C1 (stereo not drawn)
active: Potency [1] 24.3 µM
inactive: activation [1] 34.8% | Potency [2] | Potency [3] | viability [8] 83.7% | Potency [4] | Potency [5] | Potency [10] | Potency [11]
